According to publication PMC4336329 (PLoS ONE, 2015):
The whole screen tested about 310,000 compounds, of which about 14,000 (4.5%) showed an effect of 50% or more. Effects have a minus sign here. For the sample, strong results were picked, then their nearest neighbours and some compounds at random.

The compounds below were run against human ether-à-go-go-related gene (hERG) potassium channel (human, UniProt Q12809) (assay: primary screen, population patch clamp on CHO cells stably expressing hERG; higher = less effect of the substance).
Chain of human ether-à-go-go-related gene (hERG) potassium channel (Q12809 whole entry, looked up): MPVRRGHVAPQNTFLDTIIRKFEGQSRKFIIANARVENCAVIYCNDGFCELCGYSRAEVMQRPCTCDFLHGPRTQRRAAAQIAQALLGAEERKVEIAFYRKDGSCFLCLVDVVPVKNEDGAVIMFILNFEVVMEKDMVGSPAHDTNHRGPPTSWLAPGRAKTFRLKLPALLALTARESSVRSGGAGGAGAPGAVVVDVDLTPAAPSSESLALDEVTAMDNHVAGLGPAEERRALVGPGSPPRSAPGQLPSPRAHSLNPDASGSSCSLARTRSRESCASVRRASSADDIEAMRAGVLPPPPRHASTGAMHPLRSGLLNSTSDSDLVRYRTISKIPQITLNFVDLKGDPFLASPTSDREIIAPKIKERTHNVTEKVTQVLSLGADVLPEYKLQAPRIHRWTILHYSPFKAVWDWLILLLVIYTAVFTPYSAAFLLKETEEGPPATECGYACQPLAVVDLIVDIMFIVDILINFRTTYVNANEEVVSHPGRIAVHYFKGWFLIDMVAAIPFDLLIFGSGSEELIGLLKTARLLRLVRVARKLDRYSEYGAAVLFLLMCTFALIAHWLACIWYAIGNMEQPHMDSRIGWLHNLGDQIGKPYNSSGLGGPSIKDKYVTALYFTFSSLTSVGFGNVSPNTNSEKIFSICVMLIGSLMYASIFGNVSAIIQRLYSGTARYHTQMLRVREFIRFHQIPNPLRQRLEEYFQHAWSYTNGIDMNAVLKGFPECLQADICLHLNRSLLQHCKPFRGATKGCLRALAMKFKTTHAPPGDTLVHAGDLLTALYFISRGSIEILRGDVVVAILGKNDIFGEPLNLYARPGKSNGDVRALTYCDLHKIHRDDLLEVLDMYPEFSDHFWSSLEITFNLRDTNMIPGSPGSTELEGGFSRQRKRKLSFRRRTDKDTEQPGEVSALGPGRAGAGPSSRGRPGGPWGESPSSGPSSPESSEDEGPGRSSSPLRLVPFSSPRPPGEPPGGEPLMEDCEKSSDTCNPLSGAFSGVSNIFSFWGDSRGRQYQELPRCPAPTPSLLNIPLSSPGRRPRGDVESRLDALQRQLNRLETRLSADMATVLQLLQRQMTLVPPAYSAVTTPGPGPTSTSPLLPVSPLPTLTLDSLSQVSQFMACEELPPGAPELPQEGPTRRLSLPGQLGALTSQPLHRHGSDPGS
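Also: peak tail current of the secondary pulse compared with the same well before compound.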

SMILES	hERG current change (%, negative = inhibition) at 10uM
CCCCn1c(-c2cccnc2)nc2cc3[nH]c(=O)c(C(C)C)nc3cc21	-50.4%
NC(=O)c1nsc(C(=O)N(Cc2cccnc2)C(C(=O)NCc2ccc(F)cc2)c2ccc(O)cc2)c1N (stereo not shown)	-1.96%
O=C(Nc1ccc(-c2ccccc2)cc1)c1ccc2c(c1)S(=O)(=O)c1ccccc1C2=O	7.7%
COc1cc(OC)c(-c2nc3cnccc3n2C)cc1OC	6.5%
CCOc1ccc(CCNC(=O)Cn2c(-c3nonc3N)nc3ccccc32)cc1OCC	-3.72%
O=C(O)c1ccc2c(c1)OCCO2	3.19%
Cc1sc2nc(CN3CCOCC3)[nH]c(=O)c2c1-c1ccccc1	2.19%
CCOc1ccc(/C=N/Nc2ccccc2)cc1	17.6%
COC(=O)[C@H](CCSC)NC(=O)NC1CCN(Cc2ccccc2)CC1	-12.9%
O=C1c2ccccc2C(=O)N1CCc1nn[nH]n1	17%
COC(=O)COc1ccc2c(-c3cccc([N+](=O)[O-])c3)cc(=O)oc2c1	-31.8%
COc1ccccc1C(=O)NCC(=O)NCCC(c1ccccc1)c1ccccc1	-64.4%
Cc1cc(C)c2c3c(sc2n1)C(=O)N(c1ccccc1C)CC(=O)N3	14.6%
Cl.OC(CN1C2=NCCCN2c2ccccc21)c1ccc2c(c1)OCO2 (stereo not shown)	-70.2%
O=c1cc(-c2ccccc2)[nH]n2cnnc12	12.6%
CC(=O)c1cc(C(=O)N2CCCC(C(=O)c3ccc(Cl)cc3)C2)cs1 (stereo not shown)	-31.9%

SMILES	hERG current change (%, negative = inhibition) at 10uM
Nc1nc2ccccc2cc1S(=O)(=O)c1ccccc1	16%
Cc1cc(C)cc(Nc2cnn(C34CC5CC(CC(CC(=O)O)(C5)C3)C4)c(=O)c2Cl)c1	5.39%
COc1ccc(NC(=O)CN(C)C(=O)C2CC(=O)N(Cc3ccc(C)cc3)C2)cc1 (stereo not shown)	4.41%
CCn1nnc(-c2ccccc2NC(=O)C(F)(F)F)n1	-9.9%
O=C(COC(=O)C1CCN(C(=O)c2ccc(Cl)cc2)CC1)Nc1ccccc1F	-56.9%
COc1ccc(OC)c(/C=N\NC(=O)c2ccc(COc3ccc(C)cc3[N+](=O)[O-])o2)c1	16.2%
CCOC(=O)Cc1nnc(NC(=O)CSc2ncc(-c3ccccc3)nn2)s1	-58.7%
CNC(=S)NNC(=O)c1ccc(N(C)C)cc1	0.516%
Cc1ccc(NC2CC(=O)N(c3ccc(C)cc3)C2=O)cc1 (stereo not shown)	-0.727%
Cc1ccc(S(=O)(=O)N2CCN(C(=O)c3ccc(N4CCCC4)c([N+](=O)[O-])c3)CC2)cc1	-18.1%
O=C(CCC1CCCCC1)NNC(=O)NC12CC3CC(CC(C3)C1)C2	13.2%
COc1ccc2ccccc2c1C1CC(=O)N2CN(C)CSC2=C1C#N (stereo not shown)	12.7%
Cc1cc(-c2nnc3n2N=C(c2ccc(-c4ccccc4)cc2)CS3)n[nH]1	-15.7%
C=CCNC(=O)CCCOc1cc(C)ccc1C	-9.84%
CC(=O)c1ccc2c(c1)OCCOCCOc1ccccc1OCCOCCO2	-74.4%
